HT1080NT lethal – qHTS for induction of synthetic lethality in tumor cells producing 2HG: qHTS for the HT-1080-NT fibrosarcoma cell line; AID 686970, 2013; HT-1080-NT fibrosarcoma viability, CellTiter-Glo ATP luminescence, 48 h; Potency, µM (top dose mostly 46.1 µM), for inactives: top-dose activity, negative = less viability, usual class: cytotoxic; 360,000 tested, 1.6% active;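 also: NT is the 2HG producing partner of a matched IDH1 knockdown line; potency is read from the fitted curve at half-maximal effect; 0% = DMSO-treated cells and -100% = media-only wells without cells; nearly all actives have a fitted effect of over 55% in size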
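HT-1080-NT fibrosarcoma cells (2HG-overproducing), 750 cells/well in RPMI with 5% FBS, dosed after 2 h and incubated 48 h at 37C. CellTiter-Glo luminescence normalized to DMSO and no-cell wells; concentration-response curves fitted and classed.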
IL1B secr inh – qHTS for Inhibitors of Inflammasome Signaling: IL-1-beta AlphaLISA Primary Screen; THP-1 LPS/ATP IL-1B secretion, AlphaLISA, 16 h; hits give low values; activity change, % at 57.5 µM; 360,000 tested, 4.7% active; AID 743279, 2014; in the data active = activity change below about -50%; inconclusive = mostly about -30% to -49%
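Secreted IL-1B measured by AlphaLISA bead assay after 16 h compound exposure of THP-1 cells; compounds (final up to 57.5 uM) added 1 h before LPS (250 ng/mL) and ATP (1.25 mM) stimulation; lower signal means less secretion.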
TDP1 cell CPT – qHTS for Inhibitors of human tyrosyl-DNA phosphodiesterase 1 (TDP1): qHTS in cells in presence of CPT. chicken DT40 Tdp1-/-;hTDP1 cells + 20 nM CPT, ATP luminescence, 48 h. Potency, µM (top dose mostly 46.2 µM), for inactives: at the top dose activity change, negative = growth inhibition, most hits filed as inhibitors. 420,000 tested, 12% active; also: potency is read from the fitted curve at half-maximal effect; nearly all actives have a fitted effect of over 55% in size
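Chicken DT40 Tdp1-/- cells complemented with human TDP1, 400 cells/well, exposed to compounds plus 20 nM camptothecin for at least 48 h at 37 C; viability read as ATP content by CellTiter-Glo luminescence.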
DT40 TDP1 no CPT – qHTS for Inhibitors of human tyrosyl-DNA phosphodiesterase 1 (TDP1): qHTS in cells in absence of CPT. 420,000 tested, 15% active. DT40 Tdp1-/- hTDP1 cells, no CPT, ATP luminescence, 48 h. AID 686978, 2013. Potency, µM (highest dose often 46.2 µM), inactives show at the highest dose activity change, negative = growth inhibition, usual class: inhibitors; also: potency is read from the fitted curve at half-maximal effect; nearly all actives have a fitted effect of over 55% in size
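Cells were dispensed at 400 per well, compounds added by pin tool, plates incubated ≥48 hr at 37 °C, then CellTiter-Glo added for 30 min at room temperature before luminescence reading. Line: DT40 Tdp1-/- complemented with hTDP1; camptothecin omitted.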
HT1080 IDH1KD tx – qHTS for induction of synthetic lethality in tumor cells producing 2HG: qHTS for the HT-1080-IDH1KD cell line | HT-1080 IDH1 knockdown viability, ATP luminescence, 48 h | Potency, µM (titrated, usually from 46.1 µM), without a hit: at the top dose activity, negative = toxicity, usual class: cytotoxic | 360,000 tested, 2% active;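 also: potency is read from the fitted curve at half-maximal effect; 0% = DMSO wells and -100% = cell-free medium wells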
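IDH1KD HT-1080 cells, 750/well, RPMI + 5% FBS; compound pinned after 2 h settling; 48 h, 37 °C; CellTiter-Glo luminescence; % activity normalised to DMSO and no-cell wells; curves fitted, classed by r2 and efficacy.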
12-LOX inh – Primary qHTS assay for inhibitors of human arachidonate 12S-lipoxygenase (ALOX12): Round 2. Polyunsaturated fatty acid lipoxygenase ALOX12 (Homo sapiens), P18054. purified 12hLO, xylenol orange hydroperoxide absorbance. Potency, µM (doses to about 108 µM), without a hit: top-dose activity change, negative = inhibition, most hits filed as inhibitors. 580,000 tested, 1.1% active. AID 1671190, 2021; also: potency is read from the fitted curve at half-maximal effect
Target sequence (P18054 whole entry, looked up): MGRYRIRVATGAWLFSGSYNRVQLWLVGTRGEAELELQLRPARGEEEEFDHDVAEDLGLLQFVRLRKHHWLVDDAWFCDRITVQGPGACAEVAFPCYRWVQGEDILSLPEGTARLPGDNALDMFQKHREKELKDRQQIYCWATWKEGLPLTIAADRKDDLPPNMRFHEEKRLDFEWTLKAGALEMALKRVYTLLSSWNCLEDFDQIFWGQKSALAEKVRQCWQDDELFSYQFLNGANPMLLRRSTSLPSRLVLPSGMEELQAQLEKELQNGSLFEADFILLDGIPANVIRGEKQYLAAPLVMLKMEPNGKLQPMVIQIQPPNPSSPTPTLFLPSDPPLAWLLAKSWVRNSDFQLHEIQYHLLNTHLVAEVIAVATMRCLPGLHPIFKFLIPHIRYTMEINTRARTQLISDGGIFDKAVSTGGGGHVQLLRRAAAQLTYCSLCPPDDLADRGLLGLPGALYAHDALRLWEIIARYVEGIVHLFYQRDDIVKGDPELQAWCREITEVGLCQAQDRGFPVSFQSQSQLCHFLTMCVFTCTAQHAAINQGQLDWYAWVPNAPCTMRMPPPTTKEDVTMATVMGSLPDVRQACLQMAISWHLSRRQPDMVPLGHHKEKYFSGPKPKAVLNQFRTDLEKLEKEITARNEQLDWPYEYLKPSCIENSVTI
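Hydroperoxide product was detected by ferrous iron/xylenol orange as the 573 to 405 nm absorbance ratio. Arachidonic acid at 40 uM (final) was turned over for 30 min at room temperature by 150 nM human 12hLO, pH 7.0 Hepes buffer, after 15 min compound preincubation.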
An asterisk follows results filed as active; i = inactive; ? = inconclusive; nt = not tested or not shown; [ ] = another dose, or the depositor's remark. Many of the other results were omitted from the sample, so hits are more common in it than they were. Unless noted, calls follow the shape of the dose curve; as a rule, active = well fitted curve in the direction sought with a large enough effect; inconclusive = small, poorly fitted or top-dose-only effect, or another doubt; inactive = no such curve, though single readings can be large; an effect the other way counts as inactive or inconclusive. Unless noted, % is scaled to controls: 0 for no effect and ±100 for the full control effect.

SMILES | HT1080NT lethal | IL1B secr inh | TDP1 cell CPT | DT40 TDP1 no CPT | HT1080 IDH1KD tx | 12-LOX inh
O=C1CCCN1c1ccc(S(=O)(=O)Oc2ccc(Cl)cc2)cc1[N+](=O)[O-] | -15% | -6 | 21µM* | 21µM* | -15% | 9%
c1ccc(CSc2nnc(NC3CCCCC3)s2)cc1 | -2% | -52* | ? | 21µM* | 2% | -2%
CCCCCCCCC(=O)OCC | nt | nt | nt | nt | nt | -3%[176 µM]
CNC[C@@H](CC1CCCCC1)NC[C@H](CC(C)C)NCCc1cccc(C(F)(F)F)c1 | 23µM* | -111* | 5.2µM* | 5.2µM* | ? | -29%
Cc1cccc(NC(=O)CCc2ccc(N3C(N)=NC(N)=NC3(C)C)cc2)c1 | 1µM* | 5 | 0.33µM* | 0.37µM* | 0.46µM* | 17%
Fc1ccc(-c2nc3ccc(Br)cn3c2Cc2ccccc2)cc1 | -1% | 28 | ? | ? | -4% | ?
COCC(=O)N1CCn2c(nn(-c3ccc([N+](=O)[O-])cc3)c2=O)C1 | nt | nt | nt | nt | nt | 9%[176 µM]
COc1cc(NC(=O)CSc2ncnc3nc[nH]c23)cc(OC)c1 | nt | nt | nt | nt | nt | 7%
CC(C)N1CCN(Cc2ccc3c(c2)Cc2ccccc2-3)CC1CCO (stereo not drawn) | ? | -11 | ? | 23µM* | ? | 9%
CCCNC(=O)CCc1ccc(C#N)cc1 | nt | nt | nt | nt | nt | 2%
Cc1ccc(C(=O)O)cc1C | nt | nt | nt | nt | nt | 6%
CCC(=O)N1CCN(c2ccc(NC(=O)c3ccco3)cc2Cl)CC1 | 11% | i | 8% | -10% | 12% | 0%
CCC(C)(C)C1CCc2c(sc(NC(=O)c3cccc4ccccc34)c2C#N)C1 (stereo not drawn) | nt | nt | nt | nt | nt | 32%
CCc1ccc(-n2cccc2)cc1 | nt | nt | nt | nt | nt | -26%
CCN1CCN(c2ccc(NC(=O)COc3ccc(Cl)cc3C)cc2)CC1 | -1%[9.24 µM] | -11 | 18µM* | ? | 12% | ?
CCn1cnc2cc(NCc3ccc(C)cc3)ccc21 | -1% | -57* | -9% | -25% | -20% | 0%
O=C(Oc1cccc2cccnc12)c1ccc(Br)o1 | 18% | 13 | -10% | -18% | 13% | 0%
CC1Cc2cc(-c3csc(NC(=O)Cc4cccs4)n3)ccc2N1S(C)(=O)=O (stereo not drawn) | -11% | -22 | ? | 23µM* | ? | -9%
Cc1ccc(C)c(CN2C(=O)c3ccccc3S(=O)(=O)c3ccc(C(=O)N4CCN(Cc5ccccc5)CC4)cc32)c1 | nt | nt | 6.5µM* | 6.5µM* | nt | -2%
CCOC(=O)c1c(NC(=O)C(C)N2CCN(S(=O)(=O)c3cccs3)CC2)sc2c1CCC(C)C2 (stereo not drawn) | 10% | 2 | 8.2µM* | 5.8µM* | 11% | -11%
COCCn1cnc2c1c(=O)n(CC(=O)Nc1ccc3c(c1)OCCO3)c(=O)n2CC(C)C | nt | nt | nt | nt | nt | 4%
COc1cc(NC(=O)c2cc(-c3ccc(C)cc3)on2)cc(OC)c1OC | 13% | 75 | -14% | ? | 4% | -32%
O=c1c2ccccc2nc(/C=C/c2cccc3ccccc23)n1-c1ccc(F)cc1F | nt | nt | 23µM* | ? | nt | ?
COc1ccc(C2CC(c3cccs3)=NN2C(=O)CSC2=NN3CCCC(=O)N=C3S2)cc1 (stereo not drawn) | -2% | -24 | ? | ? | 0% | 37%
COc1ccc(C2CC=C(C(C)=O)CN2S(=O)(=O)c2ccccc2)cc1 (stereo not drawn) | 3% | -13 | ? | 21µM* | -5% | -25%
SMILES | HT1080NT lethal | IL1B secr inh | TDP1 cell CPT | DT40 TDP1 no CPT | HT1080 IDH1KD tx | 12-LOX inh
O=C1/C(=C/c2ccc(F)cc2)CCC1C1CCCC1 (stereo not drawn) | 21% | -7 | 17% | -15% | 28% | -11%
CC(C)CCNC(=O)C1CCCN(S(=O)(=O)c2ccc3c(c2)CC(C)N3C(=O)C2CC2)C1 (stereo not drawn) | -5% | -55* | ? | -27% | -11% | 53%
CCc1ccc(Sc2cc(C(=O)NC(C)CC)c3ccccc3n2)cc1 (stereo not drawn) | nt | nt | 16µM* | 16µM* | nt | 0%
Cc1ccc(Cl)cc1NC(=O)COC(=O)CC1CC2CCC1C2 (stereo not drawn) | 9% | 10 | -21% | 0% | 10% | 0%
Cc1ccc(Nc2nc3nonc3[nH]c2=O)cc1Cl | ? | -17 | 16µM* | 26µM* | ? | ?
O=C(c1ccc(Cl)cc1)C1CCN(Cc2ccccc2)CC1 | -4% | -13 | ? | ? | -5% | ?
COc1ccc(CCn2c(=O)c3cccnc3n(CC(=O)Nc3cccc(C)c3)c2=O)cc1OC | nt | nt | -15% | -13% | nt | -13%
CC(C)c1cccc(NC(=O)CN2C(=O)NC3(CCCCC3)C2=O)c1 | nt | nt | nt | nt | nt | 28%
CCOC(=O)c1sc(NC(=O)c2ccc(S(=O)(=O)N3CCCCCC3)cc2)cc1C | nt | nt | nt | nt | nt | -17%
CCc1ccccc1Nc1ncnc2c1cnn2-c1ccc(Cl)cc1 | nt | nt | 16µM* | ? | nt | ?
O=C(NCc1cccc(Cl)c1)c1ccc(CS(=O)Cc2ccc(Cl)cc2)o1 (stereo not drawn) | -19% | -74* | ? | -3% | -20% | -28%
OC(CN1CCN(c2ccccc2Cl)CC1)c1ccccc1 (stereo not drawn) | 16µM* | 8 | -3% | -15% | ? | -15%
Cn1nc(C(C)(C)C)cc1NC(=O)C1(C)CCN1C(=O)CC(c1ccccc1)c1ccccc1 (stereo not drawn) | 6% | -20 | 18µM* | 18µM* | -6% | -2%
O=C(NCc1ccc(OC(F)(F)F)cc1)c1cccc2c1C(=O)c1ccc(N3CCC(Cc4ccccc4)CC3)cc1S2(=O)=O | 2% | -2 | 8.2µM* | 5.2µM* | 8% | -9%
COCOc1cccc(CN2CCC2(C)C(=O)Nc2ccc(C)cc2)c1 (stereo not drawn) | ? | -14 | ? | ? | -25% | -4%

Source: PubChem
